ANO1 block: TMEM16A chloride channel inhibitors, primary screen, cell-based, HTS; HEK293 TMEM16A/YFP iodide influx fluorescence, ionomycin; normalized B-score (activity score, 25-100; higher = stronger inhibition) at 10 µM; 1.2% of 310,000 active;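 active = ratio plate-corrected score three or more library SD toward inhibition, starting fluorescence score within five deviations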;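 note: score derived from kinetic fluorescence span divided by baseline fluorescence per well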
Kir21 inh: inhibitors of mouse Kir2.1 inward-rectifier potassium channel; AID 1672, 2009; HEK293-Kir2.1, FluxOR thallium flux fluorescence; hits give low values; 0.85% of 310,000 active; Inward rectifier potassium channel 2 (Mus musculus), P35561; B-score at 10 µM;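 active = fluorescence ratio B-score at or below minus 3 SD of library scores, with starting-brightness B-score within 2 SD, cut at about -4.2 in these data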;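 note: channel flux triggered by added potassium and thallium sulfate stimulus; B-score of peak minus minimum fluorescence over baseline after thallium stimulus; more negative B-score means stronger Kir2.1 block with less thallium influx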
CHT PAM: CHT positive allosteric modulators, primary screen, cell-based, membrane potential dye, choline EC20 | CHT-expressing cells; hits give high values; LV-AA mutant CHT in HEK293 cells | B-score at 10 µM | 0.49% of 310,000 active;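 active = initial fluorescence not abnormally high and integrated response B-score, plate-corrected, over 3 SD above library mean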
CHT inh: inhibitors of human choline transporter CHT; High affinity choline transporter 1 (Homo sapiens), Q9GZV3; CHT-expressing cells, membrane potential dye, choline response; hits give low values; B-score at 10 µM; 0.86% of 310,000 active;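 active = B-score over 3 SD under the library average, and starting fluorescence ratio not unusually high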;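 note: choline stimulus applied at its EC90 after an EC20 pre-addition; B-score computed on integrated fluorescence ratio after choline addition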
GPR7 antagonist: GPR7 receptor antagonists, primary screen, cell-based, fluorescence, single concentration | Neuropeptides B/W receptor type 1 (Homo sapiens), P48145 | GPR7-expressing cells, fluorescence antagonist assay | inhibition, % at 4.4 µM | 1.1% of 290,000 active | AID 1861, 2009; in the data active = inhibition above about 16%, passing the limit was not always enough;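 note: cells stimulated with the agonist NPW; 0% = agonist with vehicle and 100% = vehicle without agonist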
TMEM16A act: TMEM16A chloride channel activators or potentiators, primary screen, cell-based, HTS | Anoctamin-1 (Mus musculus), Q8BHY3 | HEK293 TMEM16A/YFP-H148Q/I152L, iodide quench fluorescence; hits give low values | B-score at 10 µM | 0.3% of 340,000 active | AID 623877, 2012;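 active = fluorescence-ratio B-score plate-corrected deviation score at least 3 library SD below zero, with starting fluorescence score within 5 deviations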;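 note: channel opened by trigger with iodide after compound preincubation; score built on the fluorescence ratio of max minus min over baseline; more negative score means more quench and so TMEM16A activation or potentiation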
TMEM16A reconf: TMEM16A chloride channel inhibitors, confirmation, cell-based, re-confirmation; shares compounds with ANO1 block; HEK293 TMEM16A/YFP-H148Q, iodide quench fluorescence; ionomycin added to raise cell calcium; inhibition, % at 10 µM; 39% of 2,300 active; AID 652189, 2013;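 active = mean duplicate percent inhibition, scaled so buffer wells are 0 and the reference blocker 100, over three buffer SD above buffer mean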
HEK293 Ca mobil: calcium mobilization in TMEM16A/YFP HEK293 cells, confirmation, counter-screen for TMEM16A inhibitor project | shares compounds with ANO1 block | calcium response (% of ionomycin), % at 10 µM | 2% of 2,300 active | Fluo4 calcium mobilization;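 active = duplicate-averaged calcium signal over 20% of the ionomycin maximum, relative to buffer baseline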;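 note: each well's signal is peak minus trough fluorescence divided by its pre-addition baseline; 0% = buffer wells and 100% = ionomycin wells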
Parental YFP cnt: iodide YFP quench changes in parental YFP-HEK293, counter-screen for TMEM16A inhibitor project, cell-based; shares compounds with ANO1 block; ionomycin; YFP ratio F(max-min)/F0 at 10 µM; 2,300 tested, under 10 active; AID 652233, 2013;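 active = yellow fluorescent protein signal ratio exceeding the buffer control mean by over 5 SD of those controls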;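 note: ratio is mean of duplicate wells from kinetic YFP trace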
ClC-1 inh: ClC-1 chloride channel inhibition, selectivity assay for TMEM16A inhibitor project, cell-based, voltage-dependent ClC-1; shares compounds with ANO1 block; CHO ClC-1-YFP, iodide influx fluorescence quench; iodide control reads 0, buffer control 100; ratio percent, % at 10 µM; 2,300 tested, under 10 active; AID 652236, 2013;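 active = duplicate-mean ratio percent above the mean of iodide-only control wells, which defines zero, plus 5 of their SD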;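 note: higher percent means stronger block of ClC-1 iodide influx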
Target sequence (P35524 whole entry, looked up): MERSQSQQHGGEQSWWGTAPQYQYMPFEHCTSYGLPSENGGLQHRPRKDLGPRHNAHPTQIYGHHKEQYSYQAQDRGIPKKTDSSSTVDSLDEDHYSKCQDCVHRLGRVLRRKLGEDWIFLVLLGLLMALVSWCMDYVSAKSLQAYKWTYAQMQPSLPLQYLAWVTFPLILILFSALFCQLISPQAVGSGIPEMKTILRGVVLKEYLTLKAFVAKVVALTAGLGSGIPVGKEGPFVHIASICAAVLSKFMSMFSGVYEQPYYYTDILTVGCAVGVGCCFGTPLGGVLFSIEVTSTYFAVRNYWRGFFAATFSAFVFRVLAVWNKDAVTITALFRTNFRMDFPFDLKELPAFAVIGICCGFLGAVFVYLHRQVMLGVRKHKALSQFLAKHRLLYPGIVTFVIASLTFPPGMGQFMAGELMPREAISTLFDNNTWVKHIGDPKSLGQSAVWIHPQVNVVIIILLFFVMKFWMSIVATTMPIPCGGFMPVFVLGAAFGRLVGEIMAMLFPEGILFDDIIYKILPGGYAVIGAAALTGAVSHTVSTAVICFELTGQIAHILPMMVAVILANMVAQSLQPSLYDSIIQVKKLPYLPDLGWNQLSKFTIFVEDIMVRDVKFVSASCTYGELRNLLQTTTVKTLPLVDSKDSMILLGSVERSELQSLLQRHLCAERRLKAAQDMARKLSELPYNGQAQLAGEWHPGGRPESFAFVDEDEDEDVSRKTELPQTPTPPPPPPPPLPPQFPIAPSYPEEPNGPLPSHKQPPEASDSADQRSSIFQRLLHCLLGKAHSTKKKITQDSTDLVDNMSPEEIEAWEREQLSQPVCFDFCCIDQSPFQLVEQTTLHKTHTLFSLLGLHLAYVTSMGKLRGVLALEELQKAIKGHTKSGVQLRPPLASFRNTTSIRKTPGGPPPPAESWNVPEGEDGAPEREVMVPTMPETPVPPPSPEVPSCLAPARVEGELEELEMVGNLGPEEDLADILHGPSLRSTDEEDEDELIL
The depositor's hits bear a star; i = inactive; . = no result shown; ! = not active in a repeat. An excerpt weighted towards active compounds, which were near 3.7% of everything screened.

SMILES	ANO1 block	Kir21 inh	CHT PAM	CHT inh	GPR7 antagonist	TMEM16A act	TMEM16A reconf	HEK293 Ca mobil	Parental YFP cnt	ClC-1 inh
CC(C)Oc1cc(NC(=O)CS(=O)CC(=O)Nc2cccc(C(F)(F)F)c2)c(Cl)cc1Cl (stereo unspecified)	100*	-0.6	i	i	-0.6	i	i	i	-1.08	-6.0
COc1ccc(OC)c(C2=NS(=O)(=O)N(C)C(C(=O)NCc3ccco3)=C2)c1	i	2.34	i	i	1.3	i	.	.	.	.
COc1cccc(OC)c1OCCOc1ccc(C(=O)c2ccccc2)cc1	i	-0.02	i	i	-0.5	i	.	.	.	.
Cc1cc(N2CCCC2=O)cc(C)c1S(=O)(=O)NCCOc1ccc(C(C)(C)C)cc1	25*	-0.35	i	i	-2.0	i	i	i	-1.09	-29.0
C=C1CCN(C(CC(C)C)C(=O)OC)S(=O)(=O)c2ccccc21 (stereo unspecified)	25*	0.61	i	i	.	i	i	i	-1.17	-3.5
CCOC(=O)Cn1c(=N)n(CCOc2cccc(C)c2)c2ccccc21	i	.	i	i	20.6	i	.	.	.	.
C=C(c1ccc(O)cc1)c1ccc(O)cc1	100*	0.59	i	i	11.5	i	24.5%*	i	-1.05	-15.0
CCOC(=O)CNC(=O)C(NC(=O)C1CCC(C)CC1)C(C)CC (stereo unspecified)	25*	0.92	i	i	-5.8	i	i	i	-1.09	-2.0
O=C(c1cc(COc2c(F)cccc2F)on1)N1CCC(c2ccncc2)CC1	25*	-2.76	i	i	1.4	i	i	i	-1.2	-22.5
Cc1nc(=S)c2ccccc2[nH]1	i	1.02	i	i	-5.6	i	.	.	.	.
Cc1ccc(S(=O)(=O)N2CCN(c3ccnc4cc(Cl)ccc34)CC2)cc1C	i	1.85	i	i	-15.3	i	.	.	.	.
C=CCc1cc(OC)ccc1OCC(O)CN1CCN(c2ccc(OC)cc2)CC1 (stereo unspecified)	25*!	-1.99	i	i	-7.1	i	i	i	-1.21	-14.5
CCc1cccc(OCC(=O)Nc2ccc(C)c(S(=O)(=O)N3CCCCCC3)c2)c1	100*	-0.34	i	i	.	i	i	i	-1.15	-4.5
CC(C)c1ccc(C(C)NC(=S)NC2CCCCC2)cc1 (stereo unspecified)	25*	-1.69	i	i	-15.8	i	25.5%*	i	-1.01	-2.0
CCN(CC)S(=O)(=O)c1ccc2oc(SCC3CN=C(c4ccc(OC)cc4)S3)nc2c1 (stereo unspecified)	100*	1.31	i	i	-8.2	i	16.5%*	i	-0.931	-4.5
O=C(CSc1nccn1-c1ccccc1)N1CCc2ccccc21	i	-3.2	i	i	7.4	i	.	.	.	.
Cc1ccccc1CSc1nnc2ccc(-c3ccncc3)nn12	i	1.27	i	i	-12.0	i	.	.	.	.
O=[N+]([O-])c1ccc(-c2nc(-c3cccs3)c(-c3cccs3)[nH]2)cc1	i	0.15	i	i	-0.5	i	20.5%*	i	-1.02	3.0
CCN(CC)c1ccc2cc(S(=O)(=O)c3ccc(Cl)cc3)c(=O)oc2c1	i	-1.57	i	i	-11.3	i	i	i	-0.171	14.5
Cc1cccc(C)c1OCc1cc(C(=O)N2CCC(c3ccncc3)CC2)no1	25*	-0.01	i	i	10.8	i	21.0%*	i	-1.03	-21.5
CN(Cc1nc(Cc2ccccc2F)no1)Cc1cccc2ncccc12	i	0.48	i	i	-9.4	i	.	.	.	.
CC1CCCN(C2(O)C(=O)Nc3ccc([N+](=O)[O-])cc32)C1 (stereo unspecified)	i	1.35	i	i	7.4	i	.	.	.	.
CC(C)(C)c1ccc(/C=N/n2cnnc2)cc1	i	0.51	i	i	-0.5	i	.	.	.	.
N#CC1=C(N)OC2=C(CCc3ccccc32)C1c1ccccc1Cl (stereo unspecified)	i	1.78	i	i	-0.4	i	38.5%*	i	-1.03	0.0
O=C(Nc1ccc(F)cc1F)c1cc(-c2ccco2)on1	100*	0.09	i	i	1.2	i	i	i	-1.23	-5.5
SMILES	ANO1 block	Kir21 inh	CHT PAM	CHT inh	GPR7 antagonist	TMEM16A act	TMEM16A reconf	HEK293 Ca mobil	Parental YFP cnt	ClC-1 inh
CC1(c2ccccc2Cl)NC(=O)N(CC(=O)N2c3ccccc3NC(=O)C2(C)C)C1=O (stereo unspecified)	.	.	.	.	.	i	.	.	.	.
COC(=O)[C@H](CC(C)C)NC(=O)Nc1ccc(S(N)(=O)=O)cc1	i	1.2	i	i	-13.5	i	.	.	.	.
CSc1ccccc1NC(=O)Nc1ccccc1	100*	-1.15	i	i	-11.8	i	i	i	-0.982	-4.0
Cc1csc(NC(=O)CCCSc2nc3ccccc3s2)n1	100*	-0.62	i	i	13.9	i	i	31.5%*	-0.986	-11.0
CCOCC(=O)Nc1ccc(F)c(F)c1	i	0.87	i	i	-9.9	i	.	.	.	.
Cc1[nH]c2ccccc2c1C(=O)C(=O)N1CCCc2ccccc21	i	-1.14	i	i	-3.4	i	.	.	.	.

High-throughput results from PubChem BioAssay.
